Screens from PubChem.
S2 tox = reduces viability in counter-screen for ATXN expression inhibitors | AID 651635 | Potency, µM (titrated, usually from 56.7 µM), hits mostly cytotoxic | S2 cells (HEK-293 line with an ATXN2-luciferase reporter) viability, CellTiter-Fluor protease fluorescence, 24 h | actives 0.49% (n = 400,000); note: nearly all actives have a fitted effect of over 40% in size
TGFb SMAD3 inh = inhibitors of TGF-b signaling; HepG2 CAGA-GFP TGF-b/SMAD3 reporter, GFP fluorescence, 18 h; TGF-beta stimulated, 500 pg/mL final; Potency, µM (top dose mostly 46.1 µM), for the others: at the top dose activity, negative = inhibition, actives largely listed as inhibitors; actives 1.2% (n = 410,000); AID 588855; note: % is set by controls: 0 for no effect and ±100 for the full control effect; nearly all actives have a fitted effect of over 65% in size
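Inhibition of TGF-beta-driven CAGA-GFP reporter expression in HEPG2 cells is measured by cellular GFP fluorescence after 18 h stimulation with 500 pg/mL recombinant TGF-beta in 1% FBS medium at 37 degrees C.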
RORgamma inh = ROR gamma (mouse) transcription inhibition | Drosophila S2 Gal4-RORgamma UAS-luciferase reporter, 20 h | Potency, µM (top dose mostly 53.6 µM), without a hit: at the top dose activity change, negative = inhibition, hits mostly inhibitors | actives 5.4% (n = 310,000) | AID 2551; note: % is set by controls: 0 for no effect and ±100 for the full control effect; nearly all actives have a fitted effect of over 60% in size
Target sequence (P51450 whole entry, looked up, the tested form may be a part): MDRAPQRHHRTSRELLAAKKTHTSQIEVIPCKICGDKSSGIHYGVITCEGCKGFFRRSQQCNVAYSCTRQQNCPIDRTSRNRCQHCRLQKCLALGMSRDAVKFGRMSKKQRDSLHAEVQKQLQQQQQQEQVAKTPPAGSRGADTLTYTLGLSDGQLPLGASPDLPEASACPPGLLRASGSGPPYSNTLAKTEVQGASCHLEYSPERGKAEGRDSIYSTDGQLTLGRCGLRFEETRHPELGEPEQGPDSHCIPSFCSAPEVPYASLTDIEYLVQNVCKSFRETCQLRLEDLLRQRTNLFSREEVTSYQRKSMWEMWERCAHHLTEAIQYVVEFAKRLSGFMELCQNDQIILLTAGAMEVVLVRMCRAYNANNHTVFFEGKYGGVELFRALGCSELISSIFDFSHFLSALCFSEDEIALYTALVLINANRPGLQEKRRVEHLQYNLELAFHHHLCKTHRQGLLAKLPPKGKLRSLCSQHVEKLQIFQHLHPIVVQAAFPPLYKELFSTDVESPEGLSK
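Read-out: Photinus luciferase luminescence; inhibitors lower reporter signal. Insect Schneider cells with Gal4-ROR gamma fusion under metallothionein promoter, UAS reporter; 700 uM final copper sulfate induction, 20 hr, ambient temperature.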
HepG2 tox = counter-screen for TGF-b inhibitors: cytotoxicity in HepG2 cells; HepG2 CAGA-GFP viability, ATP luminescence, 18 h; Potency, µM (titrated, usually from 46.1 µM), without a hit: at the highest dose activity change, negative = cytotoxicity, actives largely listed as cytotoxic; actives 0.76% (n = 410,000); AID 588856
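HepG2 CAGA-GFP cells (1000/well, DMEM with 1% FBS) received compound, then TGF-beta at 500 pg/mL final, and were incubated 18 hours at 37 degrees C. Viability was read by CellTiter-Glo luminescence. Media-only wells were set as complete cell-killing and DMSO as no toxicity.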
ATXN2 expr inh = inhibitors of ATXN2 expression. HEK-293 ATXN2-luciferase reporter, luminescence, 24 h. Potency, µM (top dose mostly 57 µM), for the others: at the highest dose activity change, negative = inhibition, actives largely listed as inhibitors. actives 0.72% (n = 360,000); note: % is set by controls: 0 for no effect and ±100 for the full control effect; nearly all actives have a fitted effect of over 55% in size
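qHTS (up to 57 uM final) was run with 24 h compound exposure of reporter cells at 37 °C. Each well was multiplexed: SteadyGlo luminescence measured ATXN2-luciferase expression after a fluorogenic Gly-Phe-AFC viability readout (25 uM final).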
VP16 counter = Gal4-VP16 reporter inhibition counter-screen. actives 3.5% (n = 310,000). Drosophila S2 Gal4-VP16 UAS-luciferase, luminescence, 20 h. Potency, µM (doses to about 53.6 µM), without a hit: top-dose activity, negative = inhibition, most hits filed as inhibitors;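 note: Gal4-VP16 expression switched on by copper sulfate through the metallothionein promoter; % is set by controls: 0 for no effect and ±100 for the full control effect; nearly all actives have a fitted effect of over 50% in size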
* hit, by the source's call; i = inactive; ? = inconclusive; . = no result given; [ ] = another dose, or the depositor's remark. Hits are enriched below; roughly 6.1% of the tested compounds scored in any of these assays. Calls come from the whole dose curve; as a rule, active = well fitted curve in the direction sought with a large enough effect; inconclusive = small, poorly fitted or top-dose-only effect, or another doubt; inactive = no such curve, though single readings can be large; an effect the other way counts as inactive or inconclusive. Potency is the fitted concentration of half-maximal effect.

SMILES | S2 tox | TGFb SMAD3 inh | RORgamma inh | HepG2 tox | ATXN2 expr inh | VP16 counter
O=C(NC(=S)Nc1nc2ccccc2s1)c1cccs1 | i | -13% | ? | -31% | 45% | ?
COCc1c(C(=O)NCC2CCCN(C)C2)cnn1-c1ncc2c(n1)-c1ccccc1CCC2 (stereo not given) | i | . | . | . | . | .
N/C(Cc1ccc(Cl)cc1)=N\OC(=O)c1cccc2ccccc12 | . | 8% | ? | -29% | ? | 10µM*
CCCC(C)C(=O)Nc1cc(S(=O)(=O)N2CCCCC2)ccc1N1CCOCC1 (stereo not given) | i | -3% | . | -11% | -1% | .
Cc1nc(NCCc2ccc(S(N)(=O)=O)cc2)c2c(C)c(C)sc2n1 | i | -19% | 10µM* | -29% | ? | 10µM*
CCc1ccc(CN(Cc2ccco2)c2cnc(S(C)(=O)=O)nc2C(=O)Nc2ccccc2Cl)cc1 | i | 7.9µM* | . | -24% | 16% | .
O=C(O)c1cc(-c2c[nH]c3ccccc23)nc2cc3ccccc3cc12 | . | . | 5µM* | . | . | -19%
CC(=O)CSc1nnc(-c2ccc3c(c2)OCO3)o1 | i | -13% | 13µM* | -5% | -36% | 16µM*
CC(=O)N1CCC[C@H]1C(=O)NCC1Cc2cc(C)cc(-c3ccc(Cl)cc3)c2O1 (stereo not given in full) | i | . | . | . | . | .
CCOC(=O)C1=C(CN(CC)Cc2ccccc2)NC(=O)NC1c1ccc(OC(C)C)cc1 (stereo not given) | ? | 14µM* | . | -32% | ? | .
COc1ccccc1/C=C/C=N/n1c(COc2ccccc2)n[nH]c1=S | i | ? | 3.5µM* | -2% | 6% | -23%
COCC(=O)Nc1cc(C(=O)N2CC3CC4CC(C3)CC2C4)c2c(c1)nc(-c1ccncc1)n2C | i | . | . | . | . | .
COC(=O)c1ccccc1NC(=O)CCS(=O)(=O)c1nc(-c2ccc3c(c2)OCO3)cc(C(F)(F)F)n1 | . | 0% | . | -30% | . | .
C/C(=N\NC(=O)c1ccncc1)c1cc2ccccc2o1 | i | 15% | ? | -3% | 10% | -1%
Cc1cc2ccccc2c[n+]1CC(=O)c1ccc(F)cc1 | . | -18% | . | -1% | . | .
Cc1cccc(N2CCN(C(=O)Nc3cn(CC(C)C)c(=O)c4ccccc34)CC2)c1C | i | ? | . | -23% | -17% | .
O=C(Nc1cnn(Cc2ccc(Cl)cc2Cl)c1)c1noc2c1CCCC2 | ? | 16µM* | ? | -2% | -15% | -8%
CCCN(CCC)CCCNC(=O)Cn1ncc2c3ccccc3n(Cc3ccccc3F)c2c1=O | 14µM* | -16% | . | -22% | ? | .
N#Cc1ccc(/C=N/NC(=S)Nc2ccc(S(=O)(=O)N3CCOCC3)cc2)cc1 | i | -5% | 1.8µM* | 7% | 0% | ?
CCOc1ccc(C2=CC(c3cccc(Br)c3)n3c(nc4ccccc43)N2)cc1Cl (stereo not given) | i | -2% | . | -53% | 60% | .
Cc1ccc(/C(=N/Nc2ncnc3ccccc23)C(=O)O)cc1 | i | ? | 0.05µM* | -77% | -5% | 0.89µM*
Cc1cc(C)c2oc(-c3cccc(NC(=O)COc4ccc(Cl)cc4C)c3C)nc2c1 | . | -4% | . | 4% | . | .
S=C(NCc1ccccc1)NC1CCCc2ccccc21 (stereo not given) | i | ? | 2.5µM* | -15% | 4% | 11µM*
CC(C)CN(CC(C)C)CC(O)COc1ccccc1Br (stereo not given) | i | 11µM* | 12% | 11µM* | -28% | -3%
CCC(Sc1nnc(C)n2c1cc1occc12)C(=O)Nc1ccccc1F (stereo not given) | . | ? | . | -25% | . | .
SMILES | S2 tox | TGFb SMAD3 inh | RORgamma inh | HepG2 tox | ATXN2 expr inh | VP16 counter
Nc1nc(-c2ccccc2)c(-c2ccccc2)n1N | i | 13% | 0.4µM* | 4% | 21% | 1.4µM*
CC(C)=CC(=O)Nc1ccc2c(c1)OCO2 | i | 1% | 11µM* | -31% | -15% | ?
COc1cc(CNCc2ccccn2)ccc1OCc1c(Cl)cccc1Cl | i | ? | 14µM* | -35% | -21% | 20µM*
NC(=O)NN=Cc1ccc([N+](=O)[O-])o1 | . | . | . | . | -17% | .
Cc1ccc(C2(C)NC(=O)N(CC(=O)Nc3ccc(-c4nc5ccc(C)cc5s4)cc3)C2=O)cc1 (stereo not given) | i | -29% | ? | -20% | 5% | -24%
CC(=O)Nc1ccc(SC[C@H](Cc2ccccc2)N2CC[C@@H](O)CCC2=O)cc1 | i | -8% | . | 4% | 8% | .
Cc1ccc(NC(=O)c2ncoc2-c2ccco2)cc1Cl | i | -8% | . | 0% | 1% | .
Cc1ccc(/C=C/C(=O)NC2=NCCS2)cc1 | ? | -9% | 11µM* | -20% | -11% | ?
O=[N+]([O-])c1ccccc1/C=C/C=N/Nc1nc(N2CCCCC2)nc(N2CCCCC2)n1 | i | -3% | 11µM* | 1% | -29% | -8%
COc1cc(-c2nc(CN3CCCN(C(=O)c4ccco4)CC3)c(C)o2)ccc1F | i | ? | -8% | -17% | -7% | -6%
CC(=O)c1cccc(NC(=S)Nc2cccc3ccccc23)c1 | i | -6% | 13µM* | 8% | 31% | 11µM*
Cc1cccc(OCCn2c(-c3ccco3)nc3ccccc32)c1 | i | -4% | 16µM* | -4% | 18% | -2%
Cc1ccc(C)c(NC(=S)Nc2cccnc2)c1 | i | -29% | ? | -14% | -28% | -5%
Cc1ccc(-c2nnc3c(C(F)(F)F)nc4ccccc4n23)cc1 | ? | ? | 11% | -42% | -6% | 5%
CCCn1c(=O)c(C(=O)NNC(=O)c2ccccc2Cl)c(O)c2ccccc21 | i | ? | 11µM* | -47% | -19% | ?
Cc1cc(C(=O)NNC(=S)NC2CCCCC2)cs1 | i | -5% | 3.2µM* | -4% | 23% | ?
O=C(c1ccc(Nc2nccc(-c3cc4ccccc4s3)n2)cc1)N1CCC(N2CCCC2)CC1 | . | . | ? | . | 19µM* | ?
Cc1ccc(C)c(NC(=O)NCc2ccccn2)c1 | i | 5% | 20% | 0% | 5% | -21%
COc1ccc(OC)c2[nH]c(=O)c(CCNC(=O)c3cc4ccccc4o3)cc12 | ? | 3% | -14% | 0% | -20% | -8%
